Source: PubChem BioAssay (National Center for Advancing Translational Sciences (NCATS))
D1 ag: agonists of human D1 dopamine receptor | hit rate 1% among 360,000 | HEK293 T-REx D1 cells, calcium flux, agonist mode | P21728 | AID 504660 | activation, % at 2 µM
Target sequence (P21728 whole entry, looked up): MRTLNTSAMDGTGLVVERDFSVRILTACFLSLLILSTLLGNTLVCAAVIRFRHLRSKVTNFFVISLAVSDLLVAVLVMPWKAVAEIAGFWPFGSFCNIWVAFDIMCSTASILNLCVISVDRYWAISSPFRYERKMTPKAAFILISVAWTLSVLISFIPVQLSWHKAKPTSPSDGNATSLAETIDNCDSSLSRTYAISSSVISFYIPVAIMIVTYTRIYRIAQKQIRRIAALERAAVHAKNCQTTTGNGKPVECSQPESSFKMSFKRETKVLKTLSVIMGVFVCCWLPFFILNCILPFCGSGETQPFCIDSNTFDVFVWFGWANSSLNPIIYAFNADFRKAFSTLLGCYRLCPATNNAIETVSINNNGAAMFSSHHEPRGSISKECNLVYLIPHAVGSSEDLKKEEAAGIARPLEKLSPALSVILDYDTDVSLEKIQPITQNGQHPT
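Tetracycline-induced HEK293 TREx D1 cells, force-coupled to calcium signalling, were dye-loaded with a no-wash calcium kit. Compound was pin-added after a 10 s baseline. Fluorescence was read kinetically at 1 cycle/s for 180 s, with calcium rises flagged as agonism.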
TRHR PAM: TRH receptor (human) allosteric enhancement | P34981 | TRHR cells, fluo-8 calcium fluorescence, EC20 TRH enhancement | enhancement, % at 2 µM | hit rate 0.66% among 360,000; in the data active = enhancement above about 30%
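Enhancer read-out: after compound pinning and an initial kinetic agonist-mode read, an EC20 of TRH (10 nM final) was injected and fluo-8 calcium signal (Ex 480/Em 530) followed at 1 s/cycle for 100 cycles in TRHR-expressing cells.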
D1 potentiator: enhances dopamine response at the human D1 receptor; P21728; HEK293 TREx D1 cells, calcium flux, dopamine EC20 potentiation; potentiation, % at 10 µM; hit rate 0.036% among 360,000; AID 504651; in the data active = potentiation above about 30%
D1 antag: antagonists of human D1 dopamine receptor. P21728. HEK293 TREx D1 cells, calcium flux, dopamine EC80; hits give low values. activity change, negative = inhibition, % at 10 µM. hit rate 3.2% among 360,000; in the data active = activity change below about -30%
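Kinetic fluorescence of a calcium dye serves as the read-out. D1-expressing Hek293 Trex cells, induced overnight at 30 C, are exposed to compound for 180 s before an EC80 dopamine addition, then read 180 s further.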
Epigenetic derep: derepresses silenced GFP reporter in murine cells | murine LDR cells, GFP reporter derepression, 30 h | Potency, µM (highest dose often 53.9 µM), actives largely listed as activators | hit rate 0.2% among 280,000 | AID 1865; active = well fitted activation curve with a large enough effect; inconclusive = small, poorly fitted or top-dose-only effect; also: nearly all actives have a fitted effect of over 60% in size
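Murine LDR cells bearing a silenced CMV-driven GFP reporter were exposed to compound for 30 h at 37 C. After PBS washes, GFP-positive cells (20-120 um objects) counted by laser-scanning microplate cytometry.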
TRHR ag: agonists of human TRH receptor | P34981 | TRHR cells, calcium flux fluo-8, FDSS agonist mode | activation, % at 2 µM | hit rate 0.18% among 360,000 | AID 493084
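Fluo-8-loaded TRHR cells; 10 s baseline, compound added, kinetic Ca2+ fluorescence read 1/s, agonist mode.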
Large screens that a line does not name were inactive. An excerpt weighted towards active compounds, which were near 4.6% of everything screened. Rule as the data show it, unless noted: active = activation above about 30%; inactive = the rest.

Cc1cc(OCCCn2c(CCNC(=O)C3CCCCC3)nc3ccccc32)ccc1Cl	D1 ag 44
COC(=O)c1ccccc1S(=O)(=O)N1CCC(C(=O)OCc2cccc(OC)c2OC)CC1	D1 ag 44, D1 antag -39 (no result: Epigenetic derep)
COc1ccccc1CNC(=O)COC(=O)c1c[nH]c2ccccc12	D1 ag 45, D1 antag -41 (no result: Epigenetic derep)
CC1CCN(CCOCCOc2ccccc2-c2ccccc2)CC1	none
COc1ccc2c(c1)O[C@@H](c1cccc(C(F)(F)F)c1)[C@H](OC(=O)Nc1cc(OC)c(OC)c(OC)c1)C2=O	none (no result: D1 ag, TRHR PAM, D1 potentiator, D1 antag, TRHR ag)
Cc1nc(-n2nc(C)c(Cc3ccccc3Cl)c2C)sc1C(=O)N1CCCCC1C (centres undefined)	none
Cc1cccc(N2CCN(C(=O)CSCc3c(C)noc3C)CC2)c1C	none
COn1c(-c2ccccc2)nc2ccc(Cl)cc21	D1 antag -64.9
CCOc1cc(CNCc2cccnc2)ccc1OCC(=O)NC(C)(C)C	TRHR PAM 36.4
CCOC(=O)c1cnn(-c2cccc(F)c2)c1C1CCNCC1	none
CCn1cc(C(=O)Nc2ccc(C(C)C)cc2)c2cc(OC)c(OC)cc2c1=O	none
O=[N+]([O-])c1ccc(N2CCN(c3ccccc3O)CC2)c(Cl)c1	D1 antag -35.6
Cc1cc(C)c(Cn2c(=O)n(CCCCC(=O)NCc3ccccc3Cl)c(=O)c3ccccc32)c(C)c1	none
CCN(CC)c1ccc(C(=O)OCc2cc(=O)oc3cc(O)ccc23)cc1	D1 antag -32.6
CC(SCc1cc(=O)n2c([nH]c3ccccc32)c1C#N)C(=O)O (centres undefined)	D1 antag -32
O=c1cc(C(F)(F)F)[nH]c2c(C(F)(F)F)cccc12	D1 ag 31.6
COc1cc(/C=C(\C#N)c2nc(-c3cc4ccccc4oc3=O)cs2)ccc1O	Epigenetic derep 4.5µM
COc1ccc(N2CCN(c3ccc(-c4nc(-c5ccccc5C)no4)cc3[N+](=O)[O-])CC2)cc1	none
COc1cccc(CNC(=O)C2CCN(S(=O)(=O)c3ccc(-n4cnnn4)cc3)CC2)c1	none (no result: Epigenetic derep)
COc1cc(C(=O)N2CCN(C(=O)C3CC3)CC2)cc(OC)c1OC	D1 antag -42
COc1cc(/C=C2/C(=O)NN(c3cccc(C)c3)C2=O)cc([N+](=O)[O-])c1O	none
Cc1ccc(OCC(=O)O/N=C(\N)c2ccccn2)cc1C	D1 antag -44.0
COc1ccccc1-c1nnc(C2CCN(S(=O)(=O)c3cccc([N+](=O)[O-])c3)CC2)o1	none (no result: Epigenetic derep)
COc1cc(NC(=O)Cc2c(C(=O)O)n(C)c3ccccc23)cc(OC)c1OC	D1 antag -106
O=[N+]([O-])c1cccc(-c2nc(-c3ccccc3)c(-c3cccs3)[nH]2)c1	none
CCc1ccccc1N1CC(c2nc3ccccc3n2CCC2CCCCC2)CC1=O (centres undefined)	none
CCN(CC)CCCNC(=O)Cn1cc2c(n1)CCC(C)C2 (centres undefined)	D1 antag -41
Cc1ccc(C)c(N2CCN(C3(c4ccccc4)C(=O)c4ccccc4C3=O)CC2)c1	none
CCN(CC1CCCN(CCc2cccc(OC)c2)C1)C(=O)C=C(C)C (centres undefined)	none (no result: Epigenetic derep)
CCCn1cc(S(=O)(=O)c2cc(C)ccc2C)c(=O)c2cc(F)c(N3CCCCCC3)cc21	none
CC(=O)c1ccc(Oc2ccc(C(C)=O)cc2)cc1	none
CCCCCCCCCCCCCCCC(=O)C(F)(F)F	none (no result: D1 ag, TRHR PAM, D1 potentiator, D1 antag, TRHR ag)
CCC(C)c1ccccc1OCCOCCN1CCCC1 (centres undefined)	D1 antag -30
CN(C(=O)c1ccc(S(=O)(=O)N2CCCC2)cc1)C1CCCCC1	none
Cc1cccc(-n2c(SCC(=O)Nc3ccccc3Cl)nc3n[nH]c(C)c3c2=N)c1	none
Nc1nc(CSc2ccc(Cl)cc2)nc(N2CCCCC2)n1	none
CCN(CC)CCOC(=O)c1ccc(NC(=O)CCCN2C(=O)S/C(=C/c3ccc(OC)cc3)C2=S)cc1	D1 antag -65 (no result: Epigenetic derep)
Cc1ccc([N+](=O)[O-])cc1S(=O)(=O)N1CCn2cccc2C1c1ccccc1F (centres undefined)	none (no result: D1 antag)
COCc1cc(C)nc(OCC(=O)N/N=C/c2ccc(C)cc2)c1C#N	D1 antag -57
COc1ccc(-n2ncc3c2ncn2nc(Cc4ccccc4)nc32)cc1	D1 antag -34.0
COCCCN1CCN(C2Cc3ccccc3Sc3ccc(Cl)cc32)CC1 (centres undefined)	D1 antag -86
Cc1nn(C(=O)COc2ccc(Cl)cc2)c(C)c1Sc1ccccc1	D1 antag -37.0
